Calls of active or inactive are those of the source. Unless noted, how the calls were made is not given here.
Columns and labels:
[1] = compounds binding Alexa647 anti-His antibody – biochemical, small-molecule microarray, 635 nm fluorescence, artefact control for SMM control protein annotation, primary screen (AID 1128); conditions: higher = more signal;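 further: score merges feature fluorescence with signal-to-noise for each printed compound spot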
[2] = system: Human papillomavirus type 1a E7 protein (residues 1-88); assay: HPV1a E7 small-molecule binders, primary screen, biochemical, small-molecule microarray, residues 1-88, 635 nm (AID 1129); conditions: small-molecule microarray binding, fluorescence 635 nm; higher = more signal
[3] = molecular target: Focal adhesion kinase 1 (Homo sapiens) (UniProt Q05397); assay: PTK2 protein binding on printed compound slides – biochemical, small-molecule microarray, 635/667 nm fluorescence, BSA, DTT, primary screen (AID 1130); conditions: 635 nm fluorescence, higher = more signal;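 further: composite of spot emission at 667 nm and signal to noise over triplicate slides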
Chain of Focal adhesion kinase 1 (Homo sapiens) (Q05397 whole entry, looked up): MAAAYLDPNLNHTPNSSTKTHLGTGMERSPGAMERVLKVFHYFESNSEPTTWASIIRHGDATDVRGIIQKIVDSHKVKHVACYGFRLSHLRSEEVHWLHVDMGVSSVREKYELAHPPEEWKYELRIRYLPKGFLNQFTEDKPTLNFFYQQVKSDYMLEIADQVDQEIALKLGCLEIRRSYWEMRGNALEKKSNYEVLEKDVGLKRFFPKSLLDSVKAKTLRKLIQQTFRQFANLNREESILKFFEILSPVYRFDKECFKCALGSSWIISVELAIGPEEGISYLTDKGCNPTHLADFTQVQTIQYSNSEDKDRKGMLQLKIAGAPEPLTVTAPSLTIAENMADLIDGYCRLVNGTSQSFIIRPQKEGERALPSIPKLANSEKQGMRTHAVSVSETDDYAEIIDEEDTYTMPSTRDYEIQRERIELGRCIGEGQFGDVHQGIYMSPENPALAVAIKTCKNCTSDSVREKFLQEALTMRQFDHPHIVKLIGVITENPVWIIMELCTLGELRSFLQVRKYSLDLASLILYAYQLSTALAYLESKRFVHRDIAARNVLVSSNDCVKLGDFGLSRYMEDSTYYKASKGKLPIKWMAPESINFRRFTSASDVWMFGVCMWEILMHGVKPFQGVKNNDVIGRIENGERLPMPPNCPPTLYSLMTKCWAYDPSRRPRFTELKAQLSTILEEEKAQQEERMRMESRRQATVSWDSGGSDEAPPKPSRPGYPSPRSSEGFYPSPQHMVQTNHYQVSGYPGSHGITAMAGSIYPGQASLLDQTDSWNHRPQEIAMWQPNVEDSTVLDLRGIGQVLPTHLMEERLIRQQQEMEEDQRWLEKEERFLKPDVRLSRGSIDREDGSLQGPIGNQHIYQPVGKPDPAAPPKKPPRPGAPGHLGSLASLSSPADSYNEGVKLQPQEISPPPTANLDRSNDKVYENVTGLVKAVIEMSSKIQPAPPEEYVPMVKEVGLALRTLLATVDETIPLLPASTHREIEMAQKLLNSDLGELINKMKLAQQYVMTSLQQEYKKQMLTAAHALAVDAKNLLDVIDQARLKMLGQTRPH

[4] = system: Fibrinogen (Alexa647-labelled); assay: Alexa647-fibrinogen binding to printed small molecules – biochemical, small-molecule microarray, 635/667 nm fluorescence, artefact control for SMM control-protein annotation, profiling panel (AID 1131); conditions: fibrinogen-A647 binding fluorescence, higher = more signal;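 further: z-score merges 667 nm fluorescence with per-spot signal-to-noise over triplicate slides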
[5] = molecular target: Follistatin (Homo sapiens) (UniProt P19883); assay: FST protein binding to printed compounds – biochemical, small-molecule microarray, 635/667 nm fluorescence, primary screen (AID 1132); conditions: 635 nm fluorescence, higher = more signal
Chain of Follistatin (Homo sapiens) (P19883 whole entry, looked up): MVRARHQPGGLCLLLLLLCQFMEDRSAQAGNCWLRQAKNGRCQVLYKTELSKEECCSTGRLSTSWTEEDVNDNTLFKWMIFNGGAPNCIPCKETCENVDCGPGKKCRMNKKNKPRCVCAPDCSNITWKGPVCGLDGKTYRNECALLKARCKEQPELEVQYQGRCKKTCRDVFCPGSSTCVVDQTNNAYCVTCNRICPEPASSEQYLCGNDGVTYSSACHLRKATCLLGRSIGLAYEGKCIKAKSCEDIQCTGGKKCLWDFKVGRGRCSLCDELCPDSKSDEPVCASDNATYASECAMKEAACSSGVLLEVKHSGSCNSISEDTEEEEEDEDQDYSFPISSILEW

[6] = molecular target: Fibroblast growth factor 2 (Homo sapiens) (UniProt P09038); assay: basic fibroblast growth factor binding to printed compounds – biochemical, small-molecule microarray, 635/667 nm fluorescence, primary screen (AID 1133); conditions: FGF2, fluorescence 635/667, higher = more signal
Chain of Fibroblast growth factor 2 (Homo sapiens) (P09038 whole entry, looked up): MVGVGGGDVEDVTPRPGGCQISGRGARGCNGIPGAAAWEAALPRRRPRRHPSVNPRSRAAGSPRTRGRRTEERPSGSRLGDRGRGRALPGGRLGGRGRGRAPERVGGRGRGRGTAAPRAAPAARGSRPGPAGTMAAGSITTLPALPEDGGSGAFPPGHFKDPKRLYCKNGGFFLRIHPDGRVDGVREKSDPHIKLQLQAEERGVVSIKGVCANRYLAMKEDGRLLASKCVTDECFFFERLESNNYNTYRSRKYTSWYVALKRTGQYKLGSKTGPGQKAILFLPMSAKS

[7] = JC-1 mitochondrial potential readout, lung cancer cells – cell-based, A549, JC-1 fluorescence, basal, 24 h, 100 nL, profiling panel (AID 1138); conditions: higher = more signal;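 further: A549 lung adenocarcinoma cells under basal conditions with no added stimulus; test concentration not given here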
Lefty1 = Lefty1 protein binding to printed compounds – biochemical, small-molecule microarray, 635/667 nm fluorescence, primary screen (AID 1139); conditions: fluorescence 635/667, higher = more signal
[8] = system: wheat germ agglutinin (Triticum aestivum), Alexa647-labelled; assay: Alexa647-WGA lectin binding to printed small molecules – biochemical, small-molecule microarray, 635/667 nm fluorescence, artefact control for SMM control-protein annotation, profiling panel (AID 1140); conditions: WGA-A647 binding, 635 nm fluorescence, higher = more signal;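 further: score merges 667 nm feature emission with signal to noise over triplicate slides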
[9] = molecular target: Luciferin 4-monooxygenase (Photinus pyralis) (UniProt P08659); assay: inhibition of purified Photinus pyralis luciferase – biochemical, luminescence, purified enzyme, 2006 set, primary screen (AID 1141); conditions: purified firefly luciferase, SteadyGlo luminescence, 30 min; higher = more signal, called active from +8 up or from −8 down;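 further: cell-free assay with purified firefly luciferase at 100 ng per well in PBS; test concentration not given here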
Chain of Luciferin 4-monooxygenase (Photinus pyralis) (P08659 whole entry, looked up): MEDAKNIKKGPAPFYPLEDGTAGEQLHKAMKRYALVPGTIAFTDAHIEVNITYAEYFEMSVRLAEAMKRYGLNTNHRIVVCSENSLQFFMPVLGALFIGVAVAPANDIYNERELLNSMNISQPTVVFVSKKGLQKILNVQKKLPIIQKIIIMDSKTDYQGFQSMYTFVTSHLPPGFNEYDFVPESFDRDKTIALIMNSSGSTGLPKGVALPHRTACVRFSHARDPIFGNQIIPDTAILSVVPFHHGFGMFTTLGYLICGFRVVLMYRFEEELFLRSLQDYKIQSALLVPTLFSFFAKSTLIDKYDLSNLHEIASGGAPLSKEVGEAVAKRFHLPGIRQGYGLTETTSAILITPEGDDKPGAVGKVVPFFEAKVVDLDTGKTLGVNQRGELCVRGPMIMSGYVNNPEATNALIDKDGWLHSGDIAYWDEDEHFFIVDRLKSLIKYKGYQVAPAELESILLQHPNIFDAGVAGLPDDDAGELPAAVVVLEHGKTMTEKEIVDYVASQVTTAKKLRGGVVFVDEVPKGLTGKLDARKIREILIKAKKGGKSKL

[10] = system: Wnt5a (protein binding on small-molecule microarray); assay: small molecules binding Wnt5a protein – biophysical, small-molecule microarray, 635/667 nm fluorescence, primary screen (AID 1142); conditions: 635 nm fluorescence, higher = more signal;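 further: fluorescence read at 667 nm with signal to noise per printed feature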
[11] = ATP-based viability of Huh7 replicon cells – cell-based, CellTiter-Glo luminescence, basal, 48 h, cytotoxicity control for HCV replication inhibitor project, primary screen (AID 1143); conditions: higher = more signal, called active from +8 up or from −8 down;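 further: Huh7 hepatoma cells carrying a hepatitis C replication reporter with no stimulus; test concentration not given here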
[12] = Pseudomonas biofilm growth suppression – PAO1 strain, BacTiter-Glo luminescence, LB-PBS, primary screen (AID 1144); conditions: P. aeruginosa PAO1 biofilm, 12 h, higher = more signal
[13] = basal CRE-LacZ reporter activity in PC12 – cell-based, unstimulated, primary screen (AID 1145); conditions: no forskolin, luminescence, 4.5 h, higher = more signal, called active from +8 up or from −8 down
[14] = forskolin-driven CRE-LacZ activity in PC12 – cell-based, CRE-LacZ reporter, forskolin-stimulated, primary screen (AID 1146); conditions: luminescence, 4.5 h, higher = more signal, called active from +8 up or from −8 down;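 further: PC12 cells with 6xCRE LacZ reporter stimulated by forskolin 10 µM; beta-galactosidase reporter signal reflecting CREB driven transcription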
[15] = molecular target: Streptavidin (Streptomyces avidinii) (UniProt P22629); assay: compounds binding control protein streptavidin – biophysical, small-molecule microarray, 635/667 nm fluorescence, artefact control for SMM compound annotation, primary screen (AID 1147); conditions: higher = more signal;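 further: signal reflects streptavidin binding to arrayed compounds as a control protein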
Chain of Streptavidin (Streptomyces avidinii) (P22629 whole entry, looked up): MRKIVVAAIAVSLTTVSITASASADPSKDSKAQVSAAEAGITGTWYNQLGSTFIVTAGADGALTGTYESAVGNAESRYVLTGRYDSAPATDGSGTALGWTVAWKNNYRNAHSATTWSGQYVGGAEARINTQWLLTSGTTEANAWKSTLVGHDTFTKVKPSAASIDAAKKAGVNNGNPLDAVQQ

[16] = probe aInhba binding on compound microarray – biochemical, small-molecule microarray, 635/667 nm fluorescence, primary screen (AID 1148); conditions: higher = more signal;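 further: score merges 667nm spot fluorescence with signal-to-noise for antibody binding to printed compounds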
Torsin-1A (Homo sapiens) [17] = molecular target: Torsin-1A (Homo sapiens) (UniProt O14656); assay: TOR1A wild-type binding on microarray – cell lysate, small-molecule microarray, lysate, 635/667 nm, primary screen (AID 1149); conditions: COS7 hTOR1A-WT lysate, 635 nm fluorescence, higher = more signal
Chain of Torsin-1A (Homo sapiens) (O14656 whole entry, looked up): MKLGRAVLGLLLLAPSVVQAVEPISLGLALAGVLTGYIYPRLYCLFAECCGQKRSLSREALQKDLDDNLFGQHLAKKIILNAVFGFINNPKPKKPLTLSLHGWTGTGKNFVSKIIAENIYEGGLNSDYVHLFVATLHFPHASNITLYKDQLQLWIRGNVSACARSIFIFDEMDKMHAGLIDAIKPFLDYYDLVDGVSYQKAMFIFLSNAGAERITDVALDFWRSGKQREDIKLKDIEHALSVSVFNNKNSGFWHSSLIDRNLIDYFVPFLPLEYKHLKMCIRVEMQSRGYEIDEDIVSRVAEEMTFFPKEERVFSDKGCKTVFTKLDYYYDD

Torsin-1A (Homo sapiens) [18] = molecular target: Torsin-1A (Homo sapiens) (UniProt O14656); assay: torsin A mutant lysate binding on microarrays – cell lysate, small-molecule microarray, COS7 lysate, 635/667 nm fluorescence, primary screen (AID 1150); conditions: COS7 hTOR1A mutant lysate, 635 nm fluorescence, higher = more signal;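 further: score pools 667 nm emission and signal to noise measuring lysate protein binding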
[19] = system: Sonic hedgehog protein (Shh); assay: Sonic hedgehog microarray binding compounds – biochemical, small-molecule microarray, 635/667 nm fluorescence, primary screen (AID 1151); conditions: 635 nm fluorescence, higher = more signal;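 further: Shh protein binding to compounds spotted on small-molecule microarray slides; score combines spot fluorescence intensity with signal-to-noise across triplicate slides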

| Compound | composite z-score [1] | composite z-score [2] | composite z-score [3] | composite z-score [4] | composite z-score [5] | composite z-score [6] | z-score [7] | composite z-score (Lefty1) | composite z-score [8] | z-score [9] | composite z-score [10] | z-score [11] | z-score [12] | z-score [13] | z-score [14] | composite z-score [15] | composite z-score [16] | composite z-score (Torsin-1A (Homo sapiens) [17]) | composite z-score (Torsin-1A (Homo sapiens) [18]) | composite z-score [19] |
| --- | --- | --- | --- | --- | --- | --- | --- | --- | --- | --- | --- | --- | --- | --- | --- | --- | --- | --- | --- | --- |
| COc1ccccc1CN1C(=O)c2ccccc2[C@](Cc2ccccc2I)(C(=O)NCC(F)(F)F)[C@@H]1c1ccc(CO)cc1 | 2.25 | 1.24 | 0.473 | 0.74 | 1.26 | 0.342 | -0.878 | 0.168 | 0.887 | 0.347 (inactive) | 0.431 | -2.75 (inactive) | -0.243 (inactive) | -0.735 (inactive) | 6.82 (inactive) | 1.14 | 0.189 | 1.36 | -0.103 | 0.251 |
| C=CC1c2cc(O)c(OC)cc2CCN1Cc1cc2c(cc1Br)OCO2 (stereo not given) | 0.976 | -1.38 | -0.0181 | -0.851 | 1.27 | -0.0941 | -1.54 | 0.504 | -0.623 | 0.0715 (inactive) | -0.158 | -5.24 (inactive) | 0.0937 (inactive) | 0.299 (inactive) | 0.962 (inactive) | -0.361 | -0.128 | 1.34 | 0.587 | 0.672 |
| O=C1NC(=O)C2C1C=CC(C(O)c1cccc3ccccc13)N2Nc1ccc(Cl)cc1Cl (stereo not given) | 1.92 | 1.16 | 0.442 | 0.838 | 0.425 | -0.517 | -1.28 | -0.734 | 0.758 | 0.0698 (inactive) | 0.288 | -1.96 (inactive) | -0.329 (inactive) | -0.14 (inactive) | -0.572 (inactive) | 0.984 | 0.153 | -0.616 | 1.01 | -0.325 |
| C=CC[C@]1(C(=O)NCCN2CCOCC2)N=C(c2ccc(OCCCO)cc2)O[C@H]1c1ccccc1CN=[N+]=[N-] | 0.625 | 1.18 | -0.319 | 0.636 | 1.46 | 1.68 | 2.52 | 0.0118 | 1.03 | -1.37 (inactive) | 1.08 | -0.933 (inactive) | 0.81 (inactive) | 2.01 (inactive) | -0.784 (inactive) | -0.422 | -0.374 | 1.39 | 1.11 | 0.284 |
| CCCCCCc1nc(-c2cc(C)c(OC)c(C)c2)c(C)c2c1[Si](C(C)C)(C(C)C)OC2 | -0.351 | 0.0093 | 0.126 | -0.273 | 0.204 | -0.18 | -0.522 | 0.195 | -0.496 | 0.325 (inactive) | 0 | -3.03 (inactive) | -0.892 (inactive) | 0.148 (inactive) | -0.101 (inactive) | 0.273 | -0.128 | 0.0704 | -1.06 | 0.186 |

Source: PubChem BioAssay
